# Laboratory results from PubChem BioAssay.
# Active and inactive are the calls of the source. Rule as the data show it, unless noted: active = inhibition above about 80%; inactive = the rest.
# Legend:
# [1] = sensitizers of A549 cells to miR-34 induction, primary screen, imaging, A549 dox-inducible miR-34, nuclei and caspase counts (AID 1347080;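 active = compounds whose cell count with miR-34 switched on is under 0.7 times the count with it off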); conditions: A549 miR-34 inducible, Hoechst nuclei count, 48 h
# [2] = survival rescue of mitochondrial mutant cells in low glucose, primary screen, MELAS cybrids, Rieske KO mouse fibroblasts, CellTiter-Glo (AID 1508586;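 active = mean z-score across replicates of 1.96 or higher in either the MELAS or the Rieske mutant cell line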;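 also: z relative to plate mean and SD of compound and empty wells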)
# [3] = LFS_MB_P medulloblastoma growth inhibition, cell-based, chromothripsis tumors, cisplatin or BGB combos (AID 1671449); conditions: LFS_MB_P medulloblastoma cells;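 also: cells exposed for 96 hours; 0% = vehicle DMSO and 100% = killing by high DMSO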
# [4] = HDN33 neuroblastoma growth inhibition, cell-based, chromothripsis tumors, cisplatin or BGB combos (AID 1671450); conditions: HDN33 neuroblastoma cells, stronger effect = higher value;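 also: cells exposed to compound for four days; 0% = vehicle DMSO and 100% = cell killing by high DMSO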
# [5] = ICB984 medulloblastoma cell growth inhibition, synergistic combos for chromothripsis tumors, cisplatin or BGB combos (AID 1671451; call rule not given here;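 also: cells exposed for 96 hours before readout; 0% = vehicle DMSO and 100% = killing by high DMSO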); conditions: ICB984 medulloblastoma cells, drug combinations, stronger effect = higher value
# [6] = LFS_MB_1R medulloblastoma cell growth inhibition, synergistic combos for chromothripsis tumors, cisplatin or BGB combos (AID 1671452); conditions: LFS_MB_1R medulloblastoma cells, stronger effect = higher value;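 also: cells exposed for 96 hours before readout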
# [7] = HTB85 osteosarcoma cell growth inhibition, synergistic combos for chromothripsis tumors, BGB or cisplatin IC20 combos (AID 1671453); conditions: HTB85 osteosarcoma cells, drug combinations, stronger effect = higher value;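 also: cells exposed for 96 hours before readout; 0% = vehicle DMSO and 100% = high DMSO killing control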
# [8] = CRL2098 osteosarcoma cell growth inhibition, synergistic combos for chromothripsis tumors, BGB or cisplatin IC20 combos (AID 1671454); conditions: CRL2098 osteosarcoma cells, drug combinations, stronger effect = higher value;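 also: cells exposed for 96 h before readout; 0% = vehicle DMSO and 100% = killing by high DMSO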
# [9] = HD-MB03 medulloblastoma cell growth inhibition, synergistic combos for chromothripsis tumors, BGB or cisplatin IC20 combos (AID 1671455; in the data active = inhibition above about 83%;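 also: 0% = vehicle DMSO and 100% = high DMSO as cytotoxic control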); conditions: HD-MB03 medulloblastoma cells, stronger effect = higher value
# [10] = UWB1.289 ovarian carcinoma cell growth inhibition, synergistic combos for chromothripsis tumors, BGB or cisplatin combos (AID 1671456); conditions: UWB1.289 ovarian carcinoma cells, stronger effect = higher value;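 also: cells exposed to compound for four days; 0% = vehicle DMSO and 100% = killing by high DMSO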
# [11] = LFS_MB_2R medulloblastoma cell growth inhibition, synergistic combos for chromothripsis tumors, cisplatin combos (AID 1671457); conditions: LFS_MB_2R medulloblastoma cells, stronger effect = higher value;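 also: cells exposed to compound for four days before readout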
# [12] = MDA-MB-436 breast carcinoma cell growth inhibition, synergistic combos for chromothripsis tumors, BGB or cisplatin combos (AID 1671458; call rule not given here;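 also: cells exposed for 96 hours; 0% = vehicle DMSO and 100% = killing by high DMSO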); conditions: MDA-MB-436 breast carcinoma growth inhibition, drug combinations, stronger effect = higher value
# [13] = UWB1.289_BRCA1 ovarian cancer growth, cell-based, BGB or cisplatin combinations (AID 1671459); conditions: UWB1.289 BRCA1 ovarian carcinoma, drug combinations, stronger effect = higher value
# [14] = human astrocyte viability loss, single and combined drugs, cytotoxicity control for chromothriptic childhood tumor combination screen, cell-based, BGB or cisplatin IC20 combos (AID 1671460); conditions: Human astrocytes, drug combinations, stronger effect = higher value;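 also: cells exposed to compounds for 96 hours before viability readout; 0% = vehicle and 100% = killing control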
# [15] = growth inhibition of BT084 medulloblastoma cells, cell-based, ICGC_MB145, cisplatin and BGB IC40 combos (AID 1671461); conditions: drug combinations, stronger effect = higher value;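 also: cells exposed to drugs for 96 hours; 0% = vehicle DMSO and 100% = high DMSO full killing control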
# [16] = growth inhibition of RCMB18 medulloblastoma cells, cell-based, cisplatin and BGB IC40 combos (AID 1671462); conditions: stronger effect = higher value;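 also: cells exposed to compound for four days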
# [17] = growth inhibition of CRL1545 osteosarcoma cells, cell-based, cisplatin and BGB IC20 combos (AID 1671464); conditions: stronger effect = higher value;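 also: cells exposed to compound for 96 hours before readout; 0% = vehicle DMSO and 100% = high DMSO killing control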
# [18] = hESC survival regulators, cell-based (AID 493140; call rule not given here;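 also: cells exposed to compounds for four days before counting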); conditions: human embryonic stem cell survival screen; stronger effect = higher value
# [19] = liver-stage malaria parasite growth inhibition, primary screen, cell-based, HepG2, luciferase luminescence, HepG2 viability (AID 624349; in the data active = parasite load remaining mostly below about 12%, no sharp cut-off; inactive = mostly above about 10%;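 also: 100% = mean of DMSO negative control wells on the same plate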); conditions: P. berghei liver stage in HepG2, luciferase luminescence, concentration not given here; parasite load remaining: stronger effect = lower value; viability: measured here: HepG2 viability without parasites
# [20] = stronger effect = lower value, cell number ratio, induced over uninduced
# [21] = measured here: relative caspase fold change +Dox/-Dox
# [22] = measured here: total cells with miR-34 induction, stronger effect = lower value
# [23] = measured here: total cells without miR-34 induction
# [24] = MELAS cybrid survival, CellTiter-Glo 48 h, stronger effect = higher value
# [25] = Rieske KO mouse fibroblast survival, CellTiter-Glo 72 h
# [26] = measured here: combination with BGB IC40, at 0.05 µM
# [27] = measured here: with BGB IC20 combination, at 0.5 µM
# [28] = measured here: with cisplatin IC20 combination, at 0.5 µM
# [29] = measured here: combination with cisplatin, at 0.5 µM
# [30] = measured here: combination with cisplatin, at 5 µM
smiles,measurement,setting,value
Cc1cc(C=CC#N)cc(C)c1Nc1ccnc(Nc2ccc(C#N)cc2)n1,fold change,[1]; [20],0.909 (inactive)
same,fold change,[1]; [21],0.615
same,cell count,[1]; [22],5740
same,cell count,[1]; [23],6310
same,z-score,[2]; [24],-0.58 (inactive)
same,z-score,[2]; [25],1.5
same,inhibition,"[3]; at 0.5 µM, stronger effect = higher value",-21.9% (inactive)
same,inhibition,"[3]; measured here: combination with BGB IC20, at 0.005 µM",-35.7%
same,inhibition,"[3]; measured here: combination with BGB IC40, at 0.005 µM",-21.8%
same,inhibition,[3]; [26],-24.8%
same,inhibition,"[3]; measured here: combination with cisplatin, at 0.5 µM, stronger effect = higher value",-44.6%
same,inhibition,"[3]; measured here: combination with cisplatin, at 5 µM, stronger effect = higher value",-38.4%
same,inhibition,"[4]; BGB combo, at 5 µM",-13%
same,inhibition,[4]; at 0.5 µM,-0.82% (inactive)
same,inhibition,"[4]; cisplatin combo, at 5 µM",4.37%
same,inhibition,[4]; [27],-15.3%
same,inhibition,[4]; [28],22.4%
same,inhibition,"[4]; single agent, at 5 µM",-11.3%
same,inhibition,"[5]; BGB IC20 combo, at 0.005 µM",-0.887%
same,inhibition,"[5]; BGB IC40 combo, at 0.005 µM",-17%
same,inhibition,"[5]; BGB IC40 combo, at 0.05 µM",-41.8%
same,inhibition,[5]; at 0.5 µM,-20.3% (inactive)
same,inhibition,"[5]; cisplatin combo, at 0.05 µM",-45.8%
same,inhibition,"[5]; cisplatin combo, at 0.5 µM",-18.9%
same,inhibition,"[5]; cisplatin combo, at 5 µM",-30.5%
same,inhibition,"[5]; measured here: 5 uM single agent, at 5 µM",-25.1%
same,inhibition,[6]; at 0.5 µM,-21.6% (inactive)
same,inhibition,[6]; [26],-25.9%
same,inhibition,[6]; [29],2.17%
same,inhibition,[6]; [30],-13.4%
same,inhibition,[7]; at 0.5 µM,-10.2% (inactive)
same,inhibition,"[7]; measured here: with BGB IC20, at 0.5 µM",-9.74%
same,inhibition,"[7]; measured here: with BGB IC20, at 5 µM",-26.3%
same,inhibition,"[7]; measured here: with cisplatin IC20, at 0.5 µM",-28.3%
same,inhibition,"[7]; measured here: with cisplatin IC20, at 5 µM",-20.2%
same,inhibition,"[7]; single agent, at 5 µM",0.45%
same,inhibition,[8]; at 0.5 µM,-49.8% (inactive)
same,inhibition,"[8]; measured here: combination with BGB at IC20, at 0.5 µM",-61.5%
same,inhibition,"[8]; measured here: combination with cisplatin at IC20, at 0.5 µM",-40%
same,inhibition,[9]; at 0.5 µM,-1.33% (inactive)
same,inhibition,"[9]; measured here: combo with BGB at IC20, at 0.5 µM",-1%
same,inhibition,"[9]; measured here: combo with cisplatin at IC20, at 0.5 µM",-1.41%
same,inhibition,[10]; at 0.5 µM,1.47% (inactive)
same,inhibition,"[10]; measured here: inhibition with BGB combination, at 0.05 µM",-12.2%
same,inhibition,"[10]; measured here: inhibition with cisplatin combination, at 0.05 µM",6.05%
same,inhibition,[11]; at 0.5 µM,-13.3% (inactive)
same,inhibition,[11]; [29],-13.5%
same,inhibition,[11]; [30],-51.8%
same,inhibition,[12]; at 0.5 µM,-19.9% (inactive)
same,inhibition,"[12]; measured here: BGB combination, at 0.5 µM",-6.06%
same,inhibition,"[12]; measured here: BGB combination, at 5 µM",-3.72%
same,inhibition,"[12]; measured here: cisplatin combination, at 0.5 µM",-45.9%
same,inhibition,"[12]; measured here: cisplatin combination, at 5 µM",-32.4%
same,inhibition,"[13]; BGB combination, concentration series, at 5 µM",96.3%
same,inhibition,[13]; at 0.5 µM,0.87% (inactive)
same,inhibition,"[13]; cisplatin combination, concentration series, at 5 µM",96.7%
same,inhibition,[14]; at 0.5 µM,1.39% (inactive)
same,inhibition,"[14]; measured here: combo with BGB IC20, at 0.5 µM",-1.88%
same,inhibition,"[14]; measured here: combo with cisplatin IC20, at 0.5 µM",-1.66%
same,inhibition,[15]; at 0.5 µM,-3.04% (inactive)
same,inhibition,"[15]; cisplatin combination, at 0.5 µM",-6.25%
same,inhibition,"[15]; cisplatin combination, at 5 µM",-4.4%
same,inhibition,"[15]; measured here: BGB IC40 combination 0.05 uM, at 0.05 µM",-11.4%
same,inhibition,"[15]; single agent, at 5 µM",-18.3%
same,inhibition,[16]; at 0.5 µM,-10.6% (inactive)
same,inhibition,"[16]; cisplatin combo, at 5 µM",14.8%
same,inhibition,"[16]; measured here: BGB IC40 combination, at 0.05 µM",-40.8%
same,inhibition,[16]; [29],0.155%
same,inhibition,"[16]; single agent, at 5 µM",-17.1%
same,inhibition,[17]; at 0.5 µM,-12.8% (inactive)
same,inhibition,[17]; [27],-13.1%
same,inhibition,[17]; [28],-15.2%
same,inhibition,"[17]; single agent, at 0.05 µM",1.38%
same,inhibition,"[17]; single agent, at 5 µM",-26.3%
CC[N+](CC)(CC)CCC(O)(c1ccccc1)C1CCCCC1 (stereo not drawn),survival,[18],3.08 (inactive)
same,parasite load remaining,[19],97.4% (inactive)
same,viability,[19],92.1%
same,fold change,[1]; [20],0.878 (inactive)
same,fold change,[1]; [21],0.741
same,cell count,[1]; [22],8200
same,cell count,[1]; [23],9350
same,z-score,[2]; [24],-0.675 (inactive)
same,z-score,[2]; [25],-0.626
